Source: PubChem BioAssay (NCI)
This is part of a sample that, as a whole, favours compounds with a hit. Of some 83,000 tested, about 20% had one in any assay.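 Method: cells in 96-well plates; compound added at one concentration; 48 h incubation; percent growth measured; values under 10 scored active.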 A number with no mark means an inactive call. Activity calls are given as the source filed them.

Key:
Assay in all cases: NCI-60 one-dose screen, 48 h (100 = growth as untreated, 0 = no growth, -100 = all killed)
Settings in all cases: 10 µM
HCT-15 colon = test system: HCT-15 colon
HT29 colon = test system: HT29 colon
SNB-75 CNS = test system: SNB-75 CNS
SNB-19 CNS = test system: SNB-19 CNS
U251 CNS = test system: U251 CNS
PC-3 prostate = test system: PC-3 prostate
SK-MEL-5 melanoma = test system: SK-MEL-5 melanoma
UACC-62 melanoma = test system: UACC-62 melanoma
SK-MEL-28 melanoma = test system: SK-MEL-28 melanoma
LOX IMVI melanoma = test system: LOX IMVI melanoma

Compound	growth (HCT-15 colon)	growth (HT29 colon)	growth (SNB-75 CNS)	growth (SNB-19 CNS)	growth (U251 CNS)	growth (PC-3 prostate)	growth (SK-MEL-5 melanoma)	growth (UACC-62 melanoma)	growth (SK-MEL-28 melanoma)	growth (LOX IMVI melanoma)
O=C1Nc2ccc(Cl)cc2/C1=C/c1cccc(OCc2ccccc2)c1	22.3%	30.7%	73.9%	44.2%	3.61% (active)	29.3%	22.4%	26.3%	46.9%	–
CN1CCc2c(sc3ncnc(N/N=C/c4ccc5ccccc5c4)c23)C1	2.05% (active)	20.4%	76.4%	74.2%	-4.86% (active)	102%	97.9%	79.1%	100%	9.53% (active)
N#Cc1c(NC(=O)c2ccc(C(O)(C(F)(F)F)C(F)(F)F)cc2)sc2c1CCC(=O)C2	-68.7% (active)	-34.5% (active)	16.9%	-15.9% (active)	-91.1% (active)	-44.8% (active)	-99.1% (active)	-88.3% (active)	-87.1% (active)	-96.4% (active)
O=C1Nc2cc(-c3ccc(NC(=O)c4cccc([N+](=O)[O-])c4)cc3)ccc2/C1=C/c1ccc[nH]1	55.3%	102%	223%	94.5%	99.3%	66.2%	104%	63.7%	97.1%	–
CC(=O)c1cc(C(=O)N2c3ccccc3Sc3ccccc32)n2ccc(C)cc12	10.5%	32.7%	83.1%	49.8%	36.1%	28.3%	-36.3% (active)	23.8%	48.7%	-40% (active)
CC1=N/C(=C\c2ccc(N(C)C)cc2)C(=O)N1CCc1ccc(S(N)(=O)=O)cc1	104%	105%	77.8%	95.2%	91.8%	96.7%	97.8%	93.7%	117%	98.1%
CCCCOc1ccc(Nc2nc3ccccc3nc2Nc2ccc(OCCCC)cc2)cc1	64.4%	73.7%	89.5%	84.1%	67.3%	59.7%	96.3%	90.6%	109%	–
O=c1cc(-c2ccccc2)oc2cc(OCCCCNCc3ccccc3)cc(O)c12	-86.1% (active)	-55.4% (active)	53.4%	67.2%	-64.7% (active)	-8.47% (active)	-99.9% (active)	-68.7% (active)	-69.7% (active)	-99.9% (active)
COc1ccc(Nc2nc(N)n(Cc3cccc(Br)c3)n2)cc1	8.53% (active)	31.9%	11.7%	18.6%	24.7%	13.1%	-93.3% (active)	2.3% (active)	5.84% (active)	-67.3% (active)
COc1ccc2[nH]cc(/C=N/Nc3cccc(Cl)n3)c2c1	29.6%	60.6%	61.8%	61%	57.5%	35%	64%	61.8%	96.4%	28.8%
Nc1nnc(-c2c[nH]c3ncccc23)c(-c2c[nH]c3ccc(Br)cc23)n1	56.5%	45.1%	28.2%	40.8%	37.5%	56.9%	-33.5% (active)	33.8%	54%	–
O=C1Nc2cc(-c3ccc(NC(=O)c4cccs4)cc3)ccc2/C1=C/c1ccc[nH]1	47.6%	71.1%	138%	87.1%	65.9%	65.6%	63.6%	80.8%	101%	55.7%
NS(=O)(=O)c1ccc(N=Nc2c(O)n(CC(=O)Nc3ccccc3Br)c3ccccc23)cc1	38.2%	9.73% (active)	77%	50.1%	25.1%	39.7%	14.7%	31.2%	24.9%	–
COC[C@@H](CC(C)C)N=C1NC(=O)/C(=C/c2ccc3ncsc3c2)N1	1.92% (active)	-14.7% (active)	-4.85% (active)	11.5%	15.8%	30.9%	-12.1% (active)	1.43% (active)	0.97% (active)	–
N#C/C(=C\c1ccc(N(c2ccccc2)c2ccccc2)cc1)C(N)=O	65.1%	30.5%	95.4%	77%	32.5%	61%	31.2%	-47.3% (active)	104%	–
COC(=O)C[C@](O)(CCCC(C)(C)O)C(=O)O[C@H]1C(OC)=C[C@@]23CCC(=O)N2CCc2cc4c(cc2[C@@H]13)OCO4	97.8%	93.6%	94.6%	84.4%	114%	89.5%	98.3%	89.5%	103%	–
CN1C(=O)N(C)C2SC(N/N=C/c3cccs3)=NC21 (stereo not given)	20.2%	7.66% (active)	-1.77% (active)	30.3%	22.8%	48.3%	8.57% (active)	4.74% (active)	47.5%	–
Cc1ccc(-c2cc(-c3cc4ccccc4nc3Cl)[nH]c(=S)n2)cc1	30.2%	43.3%	66.2%	71.1%	71.8%	53.1%	-11% (active)	21.5%	47.4%	–
CCN(CC)CCOc1ccc(C(=C(C)c2ccccc2)c2ccc(OCCN(CC)CC)cc2)cc1	-31.2% (active)	-57.6% (active)	6.51% (active)	9.06% (active)	-21.8% (active)	22.7%	-100% (active)	-86.5% (active)	-96.5% (active)	–
C=C1CCC2C3(C)COC(c4cc(F)cc(F)c4)OC3CCC2(C)C1C/C=C1/C(=O)OCC1O (stereo not given)	-34.6% (active)	-29.3% (active)	-45.9% (active)	-78.5% (active)	-95.2% (active)	-32.1% (active)	-88.6% (active)	-15.2% (active)	-70.7% (active)	–
C=C1CCC2C3(C)COC(c4ccccc4F)OC3CCC2(C)C1C/C=C1/C(=O)OCC1O (stereo not given)	-20% (active)	-14.6% (active)	-58.3% (active)	-93.4% (active)	-95.4% (active)	-17.5% (active)	-91.1% (active)	-7.01% (active)	-66.1% (active)	–
Cc1ccc(-c2nc(Nc3ccccc3C(=O)O)c3ccccc3n2)cc1	4.66% (active)	17.8%	15.7%	8.82% (active)	18.4%	15.7%	-24.8% (active)	11%	28.8%	–
Cc1ccc2nc3c(nc2c1)c1cc(I)ccc1n3CCN(C)C	10.1%	14.4%	30.6%	24.9%	24.2%	26%	48.1%	59.1%	11.9%	–
COc1cc(-c2nc3cc(Cl)c(Cl)cc3[nH]2)ccc1OCc1nnc(-c2ccc(Br)cc2)o1	3.31% (active)	10%	-58.8% (active)	41.5%	1.03% (active)	-15.8% (active)	3.12% (active)	-42.1% (active)	-25% (active)	–
N#Cc1c(NC(=O)c2ccc(C(F)(F)F)cc2)sc2c1CCC(=O)C2	-66.1% (active)	8.13% (active)	-44.9% (active)	-42.2% (active)	-66.3% (active)	-9.55% (active)	-97.7% (active)	-82.7% (active)	-88.2% (active)	–
COc1ccc2c3nc4cc(C)c(C)cc4nc3n(CCN(C)C)c2c1	1.95% (active)	31.4%	21.5%	9.9% (active)	-73.1% (active)	21.2%	-80.7% (active)	3.37% (active)	-63.9% (active)	–
CC1(c2ccccc2)NC(=O)N(CC(=O)Nc2ccc(C(=O)/C=C/c3ccc(Br)cc3)cc2)C1=O (stereo not given)	19%	3.41% (active)	41.6%	56.7%	15.1%	20.1%	27.5%	27.2%	48.9%	–
COc1ccc(NC(=O)Nc2ccc(OCC(=O)N=Nc3c(O)[nH]c4ccc([N+](=O)[O-])cc34)cc2)cc1	106%	95.2%	72.4%	40.4%	25%	81.9%	96%	104%	115%	–
